Here are results for 1 compound from the supplement of paper PMC6411743.

The structures appear in SMILES notation. ± gives the standard deviation of the averaged measurements. The full data set covers some 5,400 targets. This sample favours those with the largest changes.

The target in this test is T1, NUFIP2 (UniProt Q7Z417).
T1 sequence (whole entry): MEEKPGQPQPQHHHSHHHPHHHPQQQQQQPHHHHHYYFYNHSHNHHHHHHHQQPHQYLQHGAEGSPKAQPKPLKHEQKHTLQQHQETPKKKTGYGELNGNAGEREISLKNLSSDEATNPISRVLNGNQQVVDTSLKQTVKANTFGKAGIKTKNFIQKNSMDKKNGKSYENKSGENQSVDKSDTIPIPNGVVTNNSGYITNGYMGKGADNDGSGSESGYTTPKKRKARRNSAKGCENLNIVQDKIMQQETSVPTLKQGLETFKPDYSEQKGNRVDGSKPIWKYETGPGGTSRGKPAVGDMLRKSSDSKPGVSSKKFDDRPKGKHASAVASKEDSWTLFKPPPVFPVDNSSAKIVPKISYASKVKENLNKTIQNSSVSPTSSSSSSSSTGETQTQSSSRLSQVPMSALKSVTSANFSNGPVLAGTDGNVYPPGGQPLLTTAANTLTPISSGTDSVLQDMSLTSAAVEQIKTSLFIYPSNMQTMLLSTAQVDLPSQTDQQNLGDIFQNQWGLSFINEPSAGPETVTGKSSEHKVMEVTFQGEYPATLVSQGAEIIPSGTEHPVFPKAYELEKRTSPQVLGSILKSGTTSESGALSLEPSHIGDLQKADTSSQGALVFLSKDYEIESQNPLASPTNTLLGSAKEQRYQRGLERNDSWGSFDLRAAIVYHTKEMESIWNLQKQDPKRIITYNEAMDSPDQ
As to the kind of experiment: NP40-soluble protein abundance relative to vehicle (solubility fold change) (ratio); higher = more soluble protein in presence of GTP. How it is done: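 Solubility proteome profiling in Jurkat crude lysate. Lysate was treated with Mg-GTP (0.1-10 mM) for 10 min at room temperature and 3 min at 37 °C, then solubilised with 0.8% NP40 and benzonase, followed by ultracentrifugation. Proteins were quantified by TMT10 LC-MS/MS; the value is the NP40-soluble abundance relative to the NP40-processed vehicle, from 3 independent experiments.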

For the compound `Nc1nc2c(ncn2[C@@H]2O[C@H](COP(=O)(O)OP(=O)(O)OP(=O)(O)O)[C@@H](O)[C@H]2O)c(=O)[nH]1` [guanosine triphosphate], the NP40-soluble protein abundance is, setting by setting: (concentration: 0.1mM) 0.964 ± 0.079; (concentration: 0.5mM) 0.977 ± 0.14; (concentration: 1mM) 1.06 ± 0.12; (concentration: 2mM) 1.07 ± 0.15; (concentration: 4mM) 1.17 ± 0.15; (concentration: 6mM) 1.21 ± 0.15. In addition, the NP40-soluble protein abundance worked out at 1.28 ± 0.089 (concentration: 8mM) and 1.34 ± 0.13 (concentration: 10mM).
